Data as given in ChEMBL document CHEMBL3433997, “St. Jude Leishmania screening dataset” (2016).

Experiments:
Format in all cases: functional
[1] = molecular target: Solute carrier family 2, facilitated glucose transporter member 1 (Homo sapiens) (UniProt P11166); experiment: ST_JUDE_LEISH: Cytotoxicity at 2uM final concentration against transgenic Leishmania Mexicana promastigotes LmGLUT1 that are glucose transport deficient and complemented with the human glucose transporter GLUT1. Activity is measured by DNA content using SYBR green in vitro
Solute carrier family 2, facilitated glucose transporter member 1 (Homo sapiens), sequence (P11166 whole entry): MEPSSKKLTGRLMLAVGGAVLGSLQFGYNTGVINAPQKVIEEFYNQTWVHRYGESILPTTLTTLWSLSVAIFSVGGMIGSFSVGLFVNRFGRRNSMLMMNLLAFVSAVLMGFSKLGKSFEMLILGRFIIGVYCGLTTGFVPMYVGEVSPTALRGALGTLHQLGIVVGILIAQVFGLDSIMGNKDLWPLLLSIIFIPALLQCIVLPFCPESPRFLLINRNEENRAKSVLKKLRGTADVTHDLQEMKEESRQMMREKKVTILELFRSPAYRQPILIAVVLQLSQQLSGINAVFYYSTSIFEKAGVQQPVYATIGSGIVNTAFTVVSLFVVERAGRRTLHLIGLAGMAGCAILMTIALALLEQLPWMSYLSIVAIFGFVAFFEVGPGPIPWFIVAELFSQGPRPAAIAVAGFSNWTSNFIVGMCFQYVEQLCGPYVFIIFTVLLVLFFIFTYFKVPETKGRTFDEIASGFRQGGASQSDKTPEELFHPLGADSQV

[2] = molecular target: Hexose transporter 1 (Plasmodium falciparum) (UniProt O97467); experiment: ST_JUDE_LEISH: Cytotoxicity at 2uM final concentration against transgenic Leishmania Mexicana promastigotes LmPfHT that are glucose transport deficient and complemented with the Plasmodium falciparum hexose transporter. Activity is measured by DNA content using SYBR green in vitro
[3] = molecular target: Glucose transporter (Leishmania mexicana) (UniProt O61059); experiment: ST_JUDE_LEISH: Cytotoxicity at 2uM final concentration against transgenic Leishmania Mexicana promastigotes LmGT2 that are glucose transport deficient and complemented with the L. Mexicana glucose transporter 2. Activity is measured by DNA content using SYBR green in vitro

SMILES | inhibition [1] [%] | inhibition [2] [%] | inhibition [3] [%]
CCN1CCN(c2ccc(NC(=O)c3cc4c(C)nn(-c5ccccc5)c4s3)cc2C)CC1 | 1.44 | 3.9 | -1.39
CCN1CCC(N(CCCCCCc2ccc(C(F)(F)F)cc2)C(=O)Cn2c(CCc3cccc(F)c3F)cc(=O)c3ccccc32)CC1 | 5.17 | 3.94 | 2.53
CC(C)(C)c1ccc2[nH]c(-c3ccc(C(=O)NCCCc4ccccc4)cc3)nc2c1 | 2.42 | 2.97 | -0.47
CS(=O)(=O)Cc1ccc(Nc2nccc(-c3c(-c4cccc(C(=O)Nc5c(F)cccc5F)c4)nn4ccccc34)n2)cc1 | 21.4 | 10.2 | 2.15
Cc1cc(Nc2cccc(C(F)(F)F)c2)nc(Nc2cccc(C(F)(F)F)c2)n1 | 4.73 | 4.81 | -0.49
Cc1cccc2nc(-c3ccc(-c4ccc(NC(=O)c5cncn5C)cc4)s3)[nH]c12 | 11.3 | 9.8 | 7.26
CC(C)Cc1nc(N2CCOCC2)c2nnn(Cc3ccccc3)c2n1 | 3.23 | 1.31 | 1.84
O=C(Nc1ccon1)c1cc(-c2cccnc2)nc2ccc(Br)cc12 | 2.83 | 5.32 | 0.72
NC1CCN(c2cnn(Cc3cccc(NC(=O)Nc4ccc(-c5ccccc5)cc4)c3)c(=O)c2Cl)CC1 | 1.64 | 1.72 | 2.25
CC(C)CNc1c2c(nc3cnn(-c4c5c(nc6cn[nH]c46)CCCC5)c13)CCCC2 | -3.17 | -1.12 | -2.14
O=C(NC1CCCCN(Cc2ccccc2O)C1)c1cccc(C(F)(F)F)c1 (stereo not given) | 2.43 | 1.72 | -4.05
COC(=O)c1cccc(CNCc2ccc(-c3ccc(-c4nc5cccc(C)c5[nH]4)cc3)cc2)c1 | 6.68 | 1.95 | 1.08
Cc1cc(N[C@@H](Cc2ccccc2)C(=O)NC2CCCC2)nc(NCC2CCCCC2)n1 | 3.03 | 3.67 | 0.45
CCN(CC)CCN(Cc1ccc(-c2ccc(C(F)(F)F)cc2)cc1)C(=O)Cn1c(CCc2cccc(F)c2F)nc(=O)c2cc(F)ccc21 | 4.48 | 2.96 | 4.5
O=C(N1CCN(c2cccc(C(F)(F)F)c2)CC1)C(Cl)(Cl)Cl | 0.96 | 5.03 | 1.47
N#Cc1ccc(-c2nc3c(N4CCCC4)cccc3n2CCNCc2ccccc2)cc1 | 12.3 | 11 | 11.8
COc1ccc(Nc2ccnc3cc(-c4ccccn4)ccc23)cc1OC | 1.2 | 0.73 | -0.54
CC1=C(C(=O)OCCOCc2ccccc2)C(c2ccccc2C(F)(F)F)C(C(=O)OCCOCc2ccccc2)=C(C)N1 | -0.46 | -0.98 | -2.95

SMILES | inhibition [1] [%] | inhibition [2] [%] | inhibition [3] [%]
COc1ccc(-c2nc(-c3ccc([N+](=O)[O-])cc3)no2)cc1OC | 1.91 | 2.39 | 1.76
Cc1nc(N)nc(N)c1-c1cc(Cl)c(N)c(Cl)c1 | -0.04 | -0.43 | -1.52
CN1CCN(Cc2cccc(-c3ccc4c(Nc5ccc(Oc6cccnc6)cc5)ccnc4c3)c2)CC1 | 4.73 | 5.64 | 4.34
O=C(Nc1cccc(CN2CCCN(Cc3cccc(Cl)c3)CC2)c1)c1ccc(-c2ccccc2)cc1 | 4.82 | 4.23 | 0.66
O=C(Nc1cccc(C(F)(F)F)c1)c1ccc(S(=O)(=O)NCC2CCCN2CC2CCCCC2)cc1 (stereo not given) | 1.8 | 3.93 | -0.18
N#Cc1ccc(C(=O)Nc2ccc(Cl)c(N3CCN(CCc4ccccc4)CC3)c2)cc1 | 8.77 | 7.95 | 7.85
CCC1(CC)C(=O)N=C(N2CCCCC2)N(C)C1=O | 19 | 14.2 | 5.99
O=C(NCCNc1noc(-c2sccc2Br)n1)c1ccc(Cl)cc1 | -1.4 | 3.34 | -0.91
CN(C)CC1CCCN1Cc1ccccc1-c1cnn(C)c(=O)c1Oc1ccc(F)cc1 (stereo not given) | 5.23 | 4.08 | 4.45
Oc1ccc(Br)cc1-c1nc2ccc(Cl)cc2nc1-c1cc(Br)ccc1O | 1.9 | 1.4 | 2.66
O=C(Nc1ccc(F)c(C(F)(F)F)c1)NC1CCN(CCCCCNC(=O)C2CC2c2ccc(Cl)c(Cl)c2)CC1 (stereo not given) | 4.2 | 3.79 | 4.44
CCc1ccc(N2C(N)=NC(N)=NC2(C)C)cc1 | 0.74 | 1.29 | 2.09
Cc1cc(N[C@@H](Cc2ccccc2)C(=O)Nc2ccccc2)nc(Nc2ccccc2)n1 | 5.97 | 5.91 | -0.05
CN(Cc1c(Cl)cnn1C)S(=O)(=O)c1ccc2ccccc2c1 | 5.51 | 7.25 | 5.64
CN(C)c1ccc(CN2CCC(NC(=O)c3ccc(-c4ccc(N(C)C)cc4)s3)CC2)cc1 | 1.4 | -0.22 | -0.4
CC(=O)NC(c1cccs1)c1cc(Cl)c2cccnc2c1O (stereo not given) | 7.76 | 6.65 | 7.85
C=CCn1c(Sc2ccc(C#N)c([N+](=O)[O-])c2)nnc1-c1ccc(OC)cc1 | 4.25 | 6.95 | 3.25
